Drawing on ChEMBL document CHEMBL2218924, “A broad activity screen in support of a chemogenomic map for kinase signalling research and drug discovery” (Biochem J, 2013), this text covers residual activity for seven compounds.

Molecules are shown by their SMILES.

Assay [1] addresses T1, Ephrin type-B receptor 2 (Homo sapiens) (UniProt P29323).
T1 sequence (whole entry): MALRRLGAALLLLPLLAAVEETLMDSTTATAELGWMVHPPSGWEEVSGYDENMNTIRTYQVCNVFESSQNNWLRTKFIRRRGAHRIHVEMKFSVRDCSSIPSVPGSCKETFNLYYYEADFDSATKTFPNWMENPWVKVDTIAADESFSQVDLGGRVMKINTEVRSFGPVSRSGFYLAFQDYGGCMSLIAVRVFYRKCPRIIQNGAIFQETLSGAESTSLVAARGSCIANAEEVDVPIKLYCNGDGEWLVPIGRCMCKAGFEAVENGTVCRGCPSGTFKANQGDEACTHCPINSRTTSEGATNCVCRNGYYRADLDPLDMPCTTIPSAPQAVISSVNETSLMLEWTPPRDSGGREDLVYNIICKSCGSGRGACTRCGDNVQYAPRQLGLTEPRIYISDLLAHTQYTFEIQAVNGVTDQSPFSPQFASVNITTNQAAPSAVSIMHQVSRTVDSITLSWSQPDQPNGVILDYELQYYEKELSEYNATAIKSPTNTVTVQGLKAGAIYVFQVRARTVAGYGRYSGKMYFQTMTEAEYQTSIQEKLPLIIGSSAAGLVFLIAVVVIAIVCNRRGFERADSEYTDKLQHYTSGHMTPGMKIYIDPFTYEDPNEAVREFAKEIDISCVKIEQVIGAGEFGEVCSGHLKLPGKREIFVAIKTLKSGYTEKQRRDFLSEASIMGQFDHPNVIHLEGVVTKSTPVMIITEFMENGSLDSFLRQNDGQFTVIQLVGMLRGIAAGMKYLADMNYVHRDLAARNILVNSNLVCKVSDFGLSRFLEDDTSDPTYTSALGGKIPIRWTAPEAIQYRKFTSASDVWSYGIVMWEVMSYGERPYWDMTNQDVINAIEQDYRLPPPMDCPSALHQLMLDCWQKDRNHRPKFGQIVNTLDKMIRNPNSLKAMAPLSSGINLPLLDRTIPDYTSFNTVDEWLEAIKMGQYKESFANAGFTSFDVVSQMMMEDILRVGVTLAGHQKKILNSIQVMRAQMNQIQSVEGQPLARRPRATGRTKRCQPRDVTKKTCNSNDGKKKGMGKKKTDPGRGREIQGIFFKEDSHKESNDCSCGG
To be noted: at 1 µM.

Assay [2] concerns the target T1, Ephrin type-B receptor 2 (Homo sapiens). To be noted: at 10 µM.
Assay [3] has as its target T2, Ephrin type-B receptor 3 (Homo sapiens) (UniProt P54753).
T2 sequence (whole entry): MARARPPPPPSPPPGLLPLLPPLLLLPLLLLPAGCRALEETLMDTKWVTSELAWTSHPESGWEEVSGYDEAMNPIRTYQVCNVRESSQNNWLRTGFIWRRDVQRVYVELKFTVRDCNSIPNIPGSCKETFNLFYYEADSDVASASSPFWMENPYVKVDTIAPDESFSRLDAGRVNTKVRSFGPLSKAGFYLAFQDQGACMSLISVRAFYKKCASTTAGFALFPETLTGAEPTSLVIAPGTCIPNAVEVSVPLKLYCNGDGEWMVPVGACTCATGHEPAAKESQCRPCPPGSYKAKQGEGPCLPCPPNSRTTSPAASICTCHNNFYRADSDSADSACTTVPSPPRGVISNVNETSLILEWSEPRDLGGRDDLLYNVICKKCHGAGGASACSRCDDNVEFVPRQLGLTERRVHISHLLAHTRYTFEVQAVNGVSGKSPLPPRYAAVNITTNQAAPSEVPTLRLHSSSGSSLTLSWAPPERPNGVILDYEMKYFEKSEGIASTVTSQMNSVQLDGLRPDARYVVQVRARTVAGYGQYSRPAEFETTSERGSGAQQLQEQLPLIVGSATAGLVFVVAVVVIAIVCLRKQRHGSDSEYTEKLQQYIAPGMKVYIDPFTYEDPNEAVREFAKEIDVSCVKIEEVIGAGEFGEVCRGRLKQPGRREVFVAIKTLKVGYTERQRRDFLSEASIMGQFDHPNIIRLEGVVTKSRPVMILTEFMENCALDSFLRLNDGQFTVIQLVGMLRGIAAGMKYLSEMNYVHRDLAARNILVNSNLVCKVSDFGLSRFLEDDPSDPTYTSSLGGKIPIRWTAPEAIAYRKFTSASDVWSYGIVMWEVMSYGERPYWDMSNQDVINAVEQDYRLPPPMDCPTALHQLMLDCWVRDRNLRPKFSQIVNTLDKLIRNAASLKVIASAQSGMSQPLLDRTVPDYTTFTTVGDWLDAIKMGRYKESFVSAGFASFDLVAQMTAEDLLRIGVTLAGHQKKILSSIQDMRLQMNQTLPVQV
To be noted: at 1 µM.

In assay [4] the target is T2, Ephrin type-B receptor 3 (Homo sapiens). To be noted: at 10 µM.
For assay [5], the target named is T3, Ephrin type-B receptor 4 (Homo sapiens) (UniProt P54760).
T3 sequence (whole entry): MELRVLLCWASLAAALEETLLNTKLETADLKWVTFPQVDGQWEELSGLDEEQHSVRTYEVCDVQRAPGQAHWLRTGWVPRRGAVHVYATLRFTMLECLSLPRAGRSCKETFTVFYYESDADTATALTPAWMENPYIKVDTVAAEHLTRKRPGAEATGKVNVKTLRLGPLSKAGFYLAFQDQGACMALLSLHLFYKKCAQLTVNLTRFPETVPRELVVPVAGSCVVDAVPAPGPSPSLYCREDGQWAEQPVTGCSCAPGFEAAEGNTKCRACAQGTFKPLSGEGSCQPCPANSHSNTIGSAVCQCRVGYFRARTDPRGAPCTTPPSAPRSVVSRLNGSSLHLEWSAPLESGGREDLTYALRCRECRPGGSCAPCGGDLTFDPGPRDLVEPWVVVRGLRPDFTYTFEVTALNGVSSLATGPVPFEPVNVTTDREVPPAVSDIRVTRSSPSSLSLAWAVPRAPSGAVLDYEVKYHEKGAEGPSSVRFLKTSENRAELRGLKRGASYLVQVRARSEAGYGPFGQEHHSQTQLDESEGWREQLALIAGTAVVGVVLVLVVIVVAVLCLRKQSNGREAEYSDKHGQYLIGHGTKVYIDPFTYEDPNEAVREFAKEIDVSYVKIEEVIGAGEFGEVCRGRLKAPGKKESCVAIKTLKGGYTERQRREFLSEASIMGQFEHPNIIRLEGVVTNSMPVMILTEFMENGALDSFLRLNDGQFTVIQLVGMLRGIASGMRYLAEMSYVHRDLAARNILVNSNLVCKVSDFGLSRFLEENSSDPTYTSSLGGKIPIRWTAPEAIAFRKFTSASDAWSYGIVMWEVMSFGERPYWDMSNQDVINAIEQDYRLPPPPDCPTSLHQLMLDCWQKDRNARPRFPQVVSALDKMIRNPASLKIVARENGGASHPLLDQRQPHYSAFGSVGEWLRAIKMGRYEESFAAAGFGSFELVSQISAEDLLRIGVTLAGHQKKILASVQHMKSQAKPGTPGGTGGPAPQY
To be noted: at 1 µM.

In assay [6] the target is T3, Ephrin type-B receptor 4 (Homo sapiens). To be noted: at 10 µM.
The target in assay [7] is Receptor tyrosine-protein kinase erbB-4 (Homo sapiens) (UniProt Q15303). To be noted: at 10 µM.
Receptor tyrosine-protein kinase erbB-4 (Homo sapiens), sequence (Q15303 whole entry): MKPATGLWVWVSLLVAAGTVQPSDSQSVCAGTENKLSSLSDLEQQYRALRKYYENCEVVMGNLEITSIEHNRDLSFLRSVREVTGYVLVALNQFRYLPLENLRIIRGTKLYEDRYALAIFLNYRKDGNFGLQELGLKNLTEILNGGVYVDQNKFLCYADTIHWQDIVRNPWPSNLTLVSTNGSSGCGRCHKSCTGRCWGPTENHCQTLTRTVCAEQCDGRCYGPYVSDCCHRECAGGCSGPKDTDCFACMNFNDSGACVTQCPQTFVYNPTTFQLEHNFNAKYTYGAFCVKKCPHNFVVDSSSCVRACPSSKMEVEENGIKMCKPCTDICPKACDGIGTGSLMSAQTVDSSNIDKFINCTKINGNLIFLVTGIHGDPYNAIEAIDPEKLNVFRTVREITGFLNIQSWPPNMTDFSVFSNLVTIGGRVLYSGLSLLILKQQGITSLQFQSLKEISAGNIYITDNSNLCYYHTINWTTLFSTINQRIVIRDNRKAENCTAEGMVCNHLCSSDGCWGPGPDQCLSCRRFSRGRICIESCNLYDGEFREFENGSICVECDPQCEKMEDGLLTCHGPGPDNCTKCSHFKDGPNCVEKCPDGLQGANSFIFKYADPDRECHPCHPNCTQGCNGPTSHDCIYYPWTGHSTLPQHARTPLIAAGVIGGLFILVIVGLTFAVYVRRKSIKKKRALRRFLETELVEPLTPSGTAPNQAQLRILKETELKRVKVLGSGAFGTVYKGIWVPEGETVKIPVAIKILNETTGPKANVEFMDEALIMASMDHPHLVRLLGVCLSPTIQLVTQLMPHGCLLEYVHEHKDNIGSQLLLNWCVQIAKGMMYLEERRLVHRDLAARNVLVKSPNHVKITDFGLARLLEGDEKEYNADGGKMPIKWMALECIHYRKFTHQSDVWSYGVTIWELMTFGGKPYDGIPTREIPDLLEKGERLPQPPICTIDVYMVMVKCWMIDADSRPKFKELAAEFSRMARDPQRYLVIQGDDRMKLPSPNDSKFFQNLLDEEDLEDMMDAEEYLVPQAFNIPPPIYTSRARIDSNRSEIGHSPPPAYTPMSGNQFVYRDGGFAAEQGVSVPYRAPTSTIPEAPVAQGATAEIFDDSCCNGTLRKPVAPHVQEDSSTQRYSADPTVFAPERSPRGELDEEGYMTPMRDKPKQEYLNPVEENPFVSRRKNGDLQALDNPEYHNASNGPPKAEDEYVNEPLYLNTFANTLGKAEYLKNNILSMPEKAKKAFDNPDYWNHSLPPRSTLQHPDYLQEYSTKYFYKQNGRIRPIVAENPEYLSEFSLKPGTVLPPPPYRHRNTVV
The target in assay [8] is Focal adhesion kinase 1 (Homo sapiens) (UniProt Q05397). To be noted: at 1 µM.
Focal adhesion kinase 1 (Homo sapiens), sequence (Q05397 2-1052 limits assumed): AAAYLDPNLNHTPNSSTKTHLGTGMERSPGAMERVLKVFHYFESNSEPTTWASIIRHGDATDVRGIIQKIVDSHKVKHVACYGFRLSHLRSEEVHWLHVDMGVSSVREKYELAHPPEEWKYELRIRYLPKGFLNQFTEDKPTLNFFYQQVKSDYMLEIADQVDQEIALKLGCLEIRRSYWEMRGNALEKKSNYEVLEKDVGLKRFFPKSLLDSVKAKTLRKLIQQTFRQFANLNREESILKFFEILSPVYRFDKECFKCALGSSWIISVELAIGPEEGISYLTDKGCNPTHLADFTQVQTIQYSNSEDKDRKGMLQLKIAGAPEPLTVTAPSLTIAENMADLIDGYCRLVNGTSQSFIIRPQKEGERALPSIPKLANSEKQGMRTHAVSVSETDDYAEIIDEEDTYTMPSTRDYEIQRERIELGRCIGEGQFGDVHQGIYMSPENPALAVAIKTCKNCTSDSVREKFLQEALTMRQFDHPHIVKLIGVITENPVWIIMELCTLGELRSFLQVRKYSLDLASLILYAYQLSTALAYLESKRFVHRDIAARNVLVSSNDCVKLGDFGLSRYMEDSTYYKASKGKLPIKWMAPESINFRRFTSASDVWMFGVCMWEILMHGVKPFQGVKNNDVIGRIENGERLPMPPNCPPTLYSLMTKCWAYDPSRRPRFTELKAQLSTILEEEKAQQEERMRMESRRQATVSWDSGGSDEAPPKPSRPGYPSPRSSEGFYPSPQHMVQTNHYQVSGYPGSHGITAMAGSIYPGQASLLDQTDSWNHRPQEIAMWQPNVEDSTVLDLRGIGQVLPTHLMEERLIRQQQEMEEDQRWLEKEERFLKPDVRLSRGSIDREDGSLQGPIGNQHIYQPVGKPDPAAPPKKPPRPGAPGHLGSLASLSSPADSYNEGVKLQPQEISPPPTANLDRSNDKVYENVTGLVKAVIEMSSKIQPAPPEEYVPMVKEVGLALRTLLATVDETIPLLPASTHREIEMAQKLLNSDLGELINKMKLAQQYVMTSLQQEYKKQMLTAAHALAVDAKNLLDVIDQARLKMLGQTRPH
The target of assay [9] is T4, Ephrin type-B receptor 1 (Homo sapiens) (UniProt P54762).
T4 sequence (whole entry): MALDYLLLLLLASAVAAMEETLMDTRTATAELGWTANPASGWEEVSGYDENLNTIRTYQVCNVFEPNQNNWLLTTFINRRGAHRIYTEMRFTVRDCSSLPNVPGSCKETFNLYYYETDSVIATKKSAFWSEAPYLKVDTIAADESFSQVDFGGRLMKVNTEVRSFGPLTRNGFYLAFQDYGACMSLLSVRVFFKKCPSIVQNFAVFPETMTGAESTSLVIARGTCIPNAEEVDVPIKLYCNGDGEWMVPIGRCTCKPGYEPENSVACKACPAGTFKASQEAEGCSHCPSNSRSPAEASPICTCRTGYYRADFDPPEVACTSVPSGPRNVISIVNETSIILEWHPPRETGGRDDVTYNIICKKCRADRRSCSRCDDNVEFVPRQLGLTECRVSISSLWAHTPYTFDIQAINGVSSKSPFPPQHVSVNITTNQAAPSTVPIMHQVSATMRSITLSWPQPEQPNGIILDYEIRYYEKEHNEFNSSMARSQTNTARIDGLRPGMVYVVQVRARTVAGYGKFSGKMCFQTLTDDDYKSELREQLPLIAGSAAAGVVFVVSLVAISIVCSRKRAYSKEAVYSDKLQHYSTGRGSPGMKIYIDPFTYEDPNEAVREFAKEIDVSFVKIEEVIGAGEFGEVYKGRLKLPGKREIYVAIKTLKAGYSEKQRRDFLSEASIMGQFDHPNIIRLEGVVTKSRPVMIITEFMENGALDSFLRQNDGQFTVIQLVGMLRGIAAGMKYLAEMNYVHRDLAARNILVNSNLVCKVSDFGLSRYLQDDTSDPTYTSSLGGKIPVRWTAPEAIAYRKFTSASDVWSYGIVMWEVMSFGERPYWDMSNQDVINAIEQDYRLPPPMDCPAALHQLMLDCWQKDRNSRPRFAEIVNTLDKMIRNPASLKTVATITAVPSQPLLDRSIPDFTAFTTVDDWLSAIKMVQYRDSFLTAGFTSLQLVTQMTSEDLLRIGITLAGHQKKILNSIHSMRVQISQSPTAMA
To be noted: at 10 µM.

Assay [10] addresses Receptor tyrosine-protein kinase erbB-4 (Homo sapiens) (UniProt Q15303). To be noted: at 1 µM.

With `CCc1nc(-c2ccc(OC)cc2)[nH]c1-c1ccncc1`, the residual activity (commonly the signal under treatment as a percentage of the control signal) in [1] was 120%; in assay [2], 115%; in [3] it was 110% (inactive); in assay [4], 111%; in assay [5] it was 112%; in assay [6] it was 101%. The residual activity in assay [7] came out at 108%; in [8], 115%.
For the compound `O=c1[nH]c2ccccc2n1C1CCN(Cc2ccc(-c3nc4cc5[nH]cnc5cc4nc3-c3ccccc3)cc2)CC1`, the residual activity in assay [9] was 76%; in [1], 119%; in assay [2], 90%; in [3] it was 123% (inactive); in [4], 105%; in assay [5], 109%. Further, the residual activity amounted to 117% in assay [6], 99% in assay [10], 61% in [7] and 143% in [8].
Regarding `CC(C)(C)c1cc(C=C(C#N)C#N)cc(Br)c1O`, the residual activity in [9] was 96%; in assay [1] it was 116%; in assay [2] it was 121%; in assay [3], 96% (inactive); in assay [4], 121%; in assay [5], 102%. Moreover, the residual activity in assay [6] came to 110%; in [10], 114%; in assay [7], 132%; in assay [8] it was 149%.
As for `COc1cc(OC)c(/C=C2\C(=O)Nc3ccccc32)c(OC)c1`, the residual activity in assay [9] is 88%; in assay [3], 124% (inactive); in assay [4], 107%; in [5], 86%; in assay [6], 82%; in assay [7], 106%. The residual activity in assay [8] amounted to 92%.
With `COc1ccc2c(c[n+](C)c3c4cc5c(cc4ccc23)OCO5)c1OC`, the residual activity in assay [9] was 91%; in [1], 121%; in [2] it was 121%; in [3], 126% (inactive); in [4] it was 133%; in assay [5] it was 94%. Moreover, the residual activity in assay [6] turned out to be 119%; in assay [10], 96%; in [7], 79%; in assay [8] it was 140%.
Take `COC(=O)[C@@]1(O)C[C@H]2O[C@]1(C)n1c3ccccc3c3c4c(c5c6ccccc6n2c5c31)C(=O)NC4`: the residual activity in assay [9] was 4%; in assay [1], 114%; in [2], 55%; in assay [3] it was 110% (inactive); in assay [4], 100%; in assay [5] it was 71%. The residual activity in [6] amounted to 22%; in assay [10], 64%; in assay [7] it was 19%; in assay [8] it was 39%.
On to `O=C1Nc2ccc3ncsc3c2/C1=C/c1c[nH]cn1`, for which the residual activity in assay [9] is 9%; in assay [1], 87%; in assay [2] it was 29%; in assay [3] it was 120% (inactive); in assay [4] it was 131%; in assay [5] it was 79%. The residual activity in [6] came out at 29%; in [10], 88%; in assay [7], 102%; in assay [8] it was 73%.
